Drawing on PubChem BioAssay (NCI), this text covers growth for 7 molecules.

Each structure is given as a SMILES string. This is part of a sample that, as a whole, favours compounds with a hit. Of some 83,000 tested, about 20% had one in any assay.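 Assay: single dose, 48 h. Readout: percent growth (0 = no net growth; negative = cell death). Active: <10.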 A number with no mark means an inactive call. The source made the active and inactive calls.

Test systems include SR leukemia; RPMI-8226 leukemia; OVCAR-8 ovarian; OVCAR-5 ovarian; OVCAR-4 ovarian; SK-OV-3 ovarian; IGROV1 ovarian; OVCAR-3 ovarian; HS 578T breast; T-47D breast; BT-549 breast; MDA-MB-435 melanoma; SW-620 colon; MCF7 breast; HCT-116 colon; HCC-2998 colon; KM12 colon.
What all share (assay): NCI-60 one-dose screen, 48 h (100 = growth as untreated, 0 = no growth, -100 = all killed)
The test system of the next assay is NCI/ADR-RES ovarian. To be noted: 10 µM unless noted.

With `COc1ccc(C(=O)/C=C/c2ccc(OCc3cccc(C(F)(F)F)c3)c(OC)c2)cc1OC`, the growth with SR leukemia (10 µM) is 36.8%; in the assay with SR leukemia (100 µM), 5.42% (active); in the assay on RPMI-8226 leukemia (10 µM) it was 29.7%; in the assay on RPMI-8226 leukemia (100 µM) it was -0.397% (active); in the assay on OVCAR-8 ovarian (10 µM), 67.1%; with OVCAR-8 ovarian (100 µM) it was 4.75% (active). In addition, the growth is 109% in the assay on OVCAR-5 ovarian (10 µM); 51.5% in the assay with OVCAR-5 ovarian (100 µM); 74.9% in the assay with OVCAR-4 ovarian (10 µM); 20.3% in the assay with OVCAR-4 ovarian (100 µM); 88.7% in the assay with SK-OV-3 ovarian (10 µM); 20% in the assay on SK-OV-3 ovarian (100 µM). The growth was 93.6% in the assay on IGROV1 ovarian (10 µM); 5.18% (active) with IGROV1 ovarian (100 µM); 79.8% with OVCAR-3 ovarian (10 µM); -10.3% (active) with OVCAR-3 ovarian (100 µM); 98.2% in the assay on HS 578T breast (10 µM); 11.6% in the assay with HS 578T breast (100 µM). The growth in the assay with T-47D breast (10 µM) is 54.2%; with T-47D breast (100 µM) it was 11.3%; in the assay with BT-549 breast (10 µM) it was 95.2%; with BT-549 breast (100 µM), -41.3% (active); with MDA-MB-435 melanoma (10 µM), 86.3%; in the assay on MDA-MB-435 melanoma (100 µM), 12%. In addition, the growth in the assay with SW-620 colon (10 µM) is 59.1%; with SW-620 colon (100 µM), 6.75% (active); in the assay on MCF7 breast (10 µM), 40%; in the assay on MCF7 breast (100 µM), 6.42% (active); in the assay on HCT-116 colon (10 µM) it was 52.3%; with HCT-116 colon (100 µM), 3.91% (active). The growth with HCC-2998 colon (10 µM) is 105%; in the assay with HCC-2998 colon (100 µM), 10.8%; in the assay with KM12 colon (10 µM), 72.5%; in the assay on KM12 colon (100 µM) it was 12.4%.
Turning to `CN(Cc1ccccc1)c1nc(Cl)c(C2CC(c3ccc(F)cc3)=NN2C=O)s1` (stereo not drawn), the growth in the assay on SR leukemia (10 µM unless noted) is 92.2%; in the assay with RPMI-8226 leukemia (10 µM unless noted), 82.5%; in the assay on OVCAR-8 ovarian (10 µM unless noted), 100%; in the assay with OVCAR-5 ovarian (10 µM unless noted) it was 99.8%; in the assay on OVCAR-4 ovarian (10 µM unless noted), 90.9%; with SK-OV-3 ovarian (10 µM unless noted), 113%. The growth in the assay with IGROV1 ovarian (10 µM unless noted) was 89.4%; with OVCAR-3 ovarian (10 µM unless noted), 100%; in the assay on HS 578T breast (10 µM unless noted), 97.9%; in the assay with NCI/ADR-RES ovarian, 90.2%; in the assay on T-47D breast (10 µM unless noted), 85.5%; with BT-549 breast (10 µM unless noted), 113%. Moreover, the growth with MDA-MB-435 melanoma (10 µM unless noted) was 96.8%; in the assay with SW-620 colon (10 µM unless noted) it was 101%; in the assay on MCF7 breast (10 µM unless noted), 86.7%; in the assay on HCT-116 colon (10 µM unless noted), 86.9%; with HCC-2998 colon (10 µM unless noted), 95.4%.
Turning to `C=CCN1C=CC(=O)[C@H](O[Si](C)(C)C(C)(C)C)[C@@H]1/C=C/c1ccccc1`, the growth is -25.6% [100 µM] (active) with SR leukemia (10 µM unless noted); -16% [100 µM] (active) in the assay on RPMI-8226 leukemia (10 µM unless noted); -47.1% [100 µM] (active) in the assay with OVCAR-8 ovarian (10 µM unless noted); -82.8% [100 µM] (active) in the assay with OVCAR-5 ovarian (10 µM unless noted); -84% [100 µM] (active) in the assay on OVCAR-4 ovarian (10 µM unless noted); -87.6% [100 µM] (active) in the assay with SK-OV-3 ovarian (10 µM unless noted). The growth is -56.3% [100 µM] (active) with IGROV1 ovarian (10 µM unless noted); -73.5% [100 µM] (active) with OVCAR-3 ovarian (10 µM unless noted); -24.1% [100 µM] (active) in the assay on HS 578T breast (10 µM unless noted); -74.7% [100 µM] (active) with NCI/ADR-RES ovarian; -80.7% [100 µM] (active) in the assay on T-47D breast (10 µM unless noted); -62.4% [100 µM] (active) with BT-549 breast (10 µM unless noted). Also, the growth was -48.2% [100 µM] (active) in the assay with MDA-MB-435 melanoma (10 µM unless noted); -58.9% [100 µM] (active) with SW-620 colon (10 µM unless noted); -75.1% [100 µM] (active) in the assay on MCF7 breast (10 µM unless noted); -77.5% [100 µM] (active) with HCT-116 colon (10 µM unless noted); -87.3% [100 µM] (active) with HCC-2998 colon (10 µM unless noted).
Regarding `CCN(CC)/C([O-])=c1\cccc\c1=C1\N=C(c2ccccc2)N=C1[n+]1ccc(-c2ccccc2)cc1`, the growth is 102% in the assay with SR leukemia (10 µM unless noted); 98.4% in the assay on RPMI-8226 leukemia (10 µM unless noted); 97.6% in the assay with OVCAR-8 ovarian (10 µM unless noted); 87.8% in the assay on OVCAR-5 ovarian (10 µM unless noted); 99.5% in the assay with OVCAR-4 ovarian (10 µM unless noted); 105% in the assay on SK-OV-3 ovarian (10 µM unless noted). Moreover, the growth in the assay on IGROV1 ovarian (10 µM unless noted) was 54.7%; in the assay with OVCAR-3 ovarian (10 µM unless noted) it was 94%; in the assay with HS 578T breast (10 µM unless noted) it was 109%; with NCI/ADR-RES ovarian, 98.2%; in the assay on T-47D breast (10 µM unless noted), 90.5%; in the assay on BT-549 breast (10 µM unless noted), 93.3%. Also, the growth with MDA-MB-435 melanoma (10 µM unless noted) is 96.8%; in the assay on SW-620 colon (10 µM unless noted), 91.6%; in the assay with MCF7 breast (10 µM unless noted), 93%; in the assay with HCT-116 colon (10 µM unless noted), 97%; in the assay on HCC-2998 colon (10 µM unless noted), 93.3%.
On to `Cn1ccnc1CN1CCSC(C(=O)Nc2ccccc2)C1` (stereo not drawn), for which the growth was 96.8% in the assay with SR leukemia (10 µM unless noted); 88.5% in the assay with RPMI-8226 leukemia (10 µM unless noted); 95.5% in the assay with OVCAR-8 ovarian (10 µM unless noted); 83.1% in the assay on OVCAR-5 ovarian (10 µM unless noted); 90.7% with OVCAR-4 ovarian (10 µM unless noted); 98.7% in the assay on SK-OV-3 ovarian (10 µM unless noted). Besides, the growth with IGROV1 ovarian (10 µM unless noted) was 94.5%; in the assay with OVCAR-3 ovarian (10 µM unless noted), 102%; in the assay on HS 578T breast (10 µM unless noted), 95.9%; with NCI/ADR-RES ovarian, 92.7%; in the assay with T-47D breast (10 µM unless noted) it was 90.7%; in the assay on BT-549 breast (10 µM unless noted), 93.3%. Moreover, the growth in the assay with MDA-MB-435 melanoma (10 µM unless noted) was 92.2%; in the assay on SW-620 colon (10 µM unless noted), 96.9%; with MCF7 breast (10 µM unless noted), 91.6%; in the assay on HCT-116 colon (10 µM unless noted) it was 96.2%; with HCC-2998 colon (10 µM unless noted) it was 98.6%.
As for `COc1cc(C=O)ccc1Oc1ccc([N+](=O)[O-])cc1[N+](=O)[O-]`, the growth with SR leukemia (10 µM unless noted) was 80.7%; with RPMI-8226 leukemia (10 µM unless noted) it was 89.5%; with OVCAR-8 ovarian (10 µM unless noted), 93.7%; in the assay with OVCAR-5 ovarian (10 µM unless noted), 109%; in the assay on OVCAR-4 ovarian (10 µM unless noted), 97%; with SK-OV-3 ovarian (10 µM unless noted), 96.4%. The growth in the assay with IGROV1 ovarian (10 µM unless noted) was 105%; with OVCAR-3 ovarian (10 µM unless noted), 107%; in the assay with HS 578T breast (10 µM unless noted), 93.1%; in the assay with NCI/ADR-RES ovarian, 99.6%; in the assay on T-47D breast (10 µM unless noted) it was 75.2%; in the assay with BT-549 breast (10 µM unless noted), 98%. The growth with MDA-MB-435 melanoma (10 µM unless noted) is 112%; in the assay on SW-620 colon (10 µM unless noted) it was 91.7%; with MCF7 breast (10 µM unless noted), 99.2%; in the assay with HCT-116 colon (10 µM unless noted), 94.9%; in the assay on HCC-2998 colon (10 µM unless noted) it was 109%; with KM12 colon (10 µM unless noted), 105%.
On to `CCCCCCCCCCCCCCCCCCOc1cccc(CC(=O)OCC[N+](CC)(CC)CC)c1`, for which the growth is 53% with SR leukemia (10 µM unless noted); 35.4% in the assay with RPMI-8226 leukemia (10 µM unless noted); 41.4% with OVCAR-8 ovarian (10 µM unless noted); 71.3% in the assay with OVCAR-5 ovarian (10 µM unless noted); 27.6% in the assay on OVCAR-4 ovarian (10 µM unless noted); 103% with SK-OV-3 ovarian (10 µM unless noted). Moreover, the growth is 37.1% in the assay on IGROV1 ovarian (10 µM unless noted); 77.7% with OVCAR-3 ovarian (10 µM unless noted); 60.8% in the assay on HS 578T breast (10 µM unless noted); 103% in the assay with NCI/ADR-RES ovarian; 52.7% in the assay with T-47D breast (10 µM unless noted); 86.9% in the assay with BT-549 breast (10 µM unless noted). The growth in the assay with MDA-MB-435 melanoma (10 µM unless noted) was 82.1%; with SW-620 colon (10 µM unless noted), 78.6%; in the assay with MCF7 breast (10 µM unless noted), 32.7%; with HCT-116 colon (10 µM unless noted), 51.7%; in the assay on HCC-2998 colon (10 µM unless noted), 56.1%; with KM12 colon (10 µM unless noted) it was 83.3%.
